A short description of experiment [1]: anti-His antibody binders, primary screen, artefact control for SMM control protein annotation, biochemical, small-molecule microarray, 635 nm fluorescence (AID 1128).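 Further: score merges feature fluorescence with signal-to-noise for each printed compound spot.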 As to conditions: anti-His Alexa647 antibody binding, higher = more signal.
Experiment [2] relates to Human papillomavirus type 1a E7 protein (residues 1-88). As to the kind of experiment: HPV1a E7 small-molecule binders, primary screen, biochemical, small-molecule microarray, residues 1-88, 635 nm (AID 1129). As to conditions: small-molecule microarray binding, fluorescence 635 nm; higher = more signal.
Experiment [3] has as its target Focal adhesion kinase 1 (Homo sapiens) (UniProt Q05397). As to the kind of experiment: small-molecule microarray binders of FAK, primary screen, biochemical, 635/667 nm fluorescence, BSA, DTT (AID 1130).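 Further: composite of spot emission at 667 nm and signal to noise over triplicate slides.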 As to conditions: PTK2 binding, 635 nm fluorescence, higher = more signal.
For experiment [4], the system named is Fibrinogen (Alexa647-labelled). As to the kind of experiment: fibrinogen binders on compound microarrays, profiling panel, artefact control for SMM control-protein annotation, biochemical, small-molecule microarray, 635/667 nm fluorescence (AID 1131).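 Further: z-score merges 667 nm fluorescence with per-spot signal-to-noise over triplicate slides.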 As to conditions: fibrinogen-A647 binding fluorescence, higher = more signal.
The target in experiment [5] is Follistatin (Homo sapiens) (UniProt P19883). As to the kind of experiment: follistatin binders on small-molecule microarrays, primary screen, biochemical, small-molecule microarray, 635/667 nm fluorescence (AID 1132). As to conditions: FST binding, 635 nm fluorescence, higher = more signal.
The target in experiment [6] is Fibroblast growth factor 2 (Homo sapiens) (UniProt P09038). As to the kind of experiment: FGF2 binders on small-molecule microarrays, primary screen, biochemical, small-molecule microarray, 635/667 nm fluorescence (AID 1133). As to conditions: small-molecule microarray binding, FGF2, fluorescence 635/667; higher = more signal.
Experiment [7] in a line: mitochondrial membrane potential change in A549 cells, profiling panel, cell-based, JC-1 fluorescence, basal, 24 h, 100 nL (AID 1138).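 Further: A549 lung adenocarcinoma cells under basal conditions with no added stimulus; test concentration not given here.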 As to conditions: higher = more signal.
A further experiment concerns Lefty1. As to the kind of experiment: Lefty1 binders on small-molecule microarrays, primary screen, biochemical, small-molecule microarray, 635/667 nm fluorescence (AID 1139). As to conditions: small-molecule microarray binding, fluorescence 635/667; higher = more signal.
Experiment [8] relates to wheat germ agglutinin (Triticum aestivum), Alexa647-labelled. Briefly: wheat germ agglutinin binders on compound microarrays, profiling panel, artefact control for SMM control-protein annotation, biochemical, small-molecule microarray, 635/667 nm fluorescence (AID 1140).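 Further: score merges 667 nm feature emission with signal to noise over triplicate slides.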 As to conditions: WGA-A647 binding, 635 nm fluorescence, higher = more signal.
Experiment [9] deals with Luciferin 4-monooxygenase (Photinus pyralis) (UniProt P08659). As to the kind of experiment: firefly luciferase enzyme inhibitors, primary screen, biochemical, luminescence, purified enzyme, 2006 set (AID 1141).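 Further: cell-free assay with purified firefly luciferase at 100 ng per well in PBS; test concentration not given here.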 As to conditions: SteadyGlo luminescence, 30 min, higher = more signal, called active from +8 up or from −8 down.
Experiment [10] concerns Wnt5a (protein binding on small-molecule microarray). As to the kind of experiment: Wnt5a binders on small-molecule microarray, primary screen, biophysical, 635/667 nm fluorescence (AID 1142).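 Further: fluorescence read at 667 nm with signal to noise per printed feature.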 As to conditions: 635 nm fluorescence, higher = more signal.
Experiment [11] can be described thus: cell viability in Huh7 cells, primary screen, cytotoxicity control for HCV replication inhibitor project, CellTiter-Glo luminescence, basal, 48 h (AID 1143).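 Further: Huh7 hepatoma cells carrying a hepatitis C replication reporter with no stimulus; test concentration not given here.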 As to conditions: Huh7 HCV replicon, higher = more signal, called active from +8 up or from −8 down. Background: ATP-based viability assays read luminescence as a measure of living cells.
Experiment [12] can be described thus: P. aeruginosa biofilm formation inhibitors, primary screen, PAO1 strain, BacTiter-Glo luminescence, LB-PBS (AID 1144). As to conditions: 12 h, higher = more signal.
Experiment [13] can be described thus: CREB reporter modulators without forskolin, primary screen, cell-based, PC12, CRE-LacZ reporter, unstimulated (AID 1145). As to conditions: no forskolin, luminescence, 4.5 h, higher = more signal, called active from +8 up or from −8 down.
A short description of experiment [14]: CREB reporter modulators under forskolin, primary screen, cell-based, PC12, CRE-LacZ reporter, forskolin-stimulated (AID 1146).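 Further: PC12 cells with 6xCRE LacZ reporter stimulated by forskolin 10 µM; beta-galactosidase reporter signal reflecting CREB driven transcription.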 As to conditions: luminescence, 4.5 h, higher = more signal, called active from +8 up or from −8 down.
In experiment [15] the target is Streptavidin (Streptomyces avidinii) (UniProt P22629). Briefly: streptavidin binders on small-molecule microarray, primary screen, artefact control for SMM compound annotation, biophysical, 635/667 nm fluorescence (AID 1147).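 Further: signal reflects streptavidin binding to arrayed compounds as a control protein.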 As to conditions: streptavidin binding, higher = more signal.
The nature of experiment [16]: small-molecule binders of probe aInhba, primary screen, biochemical, small-molecule microarray, 635/667 nm fluorescence (AID 1148).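 Further: score merges 667nm spot fluorescence with signal-to-noise for antibody binding to printed compounds.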 As to conditions: higher = more signal.
In experiment [17] the target is Torsin-1A (Homo sapiens) (UniProt O14656). Briefly: torsin A binders from cell lysate, primary screen, small-molecule microarray, wild-type, 635/667 nm (AID 1149). As to conditions: COS7 hTOR1A-WT lysate, 635 nm fluorescence, higher = more signal.
Experiment [18] shares this target. Briefly: small-molecule binders of mutant TOR1A in lysate, primary screen, cell lysate, small-molecule microarray, COS7 lysate, 635/667 nm fluorescence (AID 1150).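 Further: score pools 667 nm emission and signal to noise measuring lysate protein binding.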 As to conditions: COS7 hTOR1A mutant lysate, 635 nm fluorescence, higher = more signal.
Experiment [19] deals with Sonic hedgehog protein (Shh). As to the kind of experiment: small-molecule binders of Shh protein, primary screen, biochemical, small-molecule microarray, 635/667 nm fluorescence (AID 1151).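 Further: Shh protein binding to compounds spotted on small-molecule microarray slides; score combines spot fluorescence intensity with signal-to-noise across triplicate slides.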 As to conditions: small-molecule microarray binding, 635 nm fluorescence; higher = more signal.

The values below come from PubChem BioAssay.

Structures are written as SMILES. The source made the active and inactive calls. Unless noted, how the calls were made is not given here.

Chain of Streptavidin (Streptomyces avidinii) (P22629 whole entry, looked up): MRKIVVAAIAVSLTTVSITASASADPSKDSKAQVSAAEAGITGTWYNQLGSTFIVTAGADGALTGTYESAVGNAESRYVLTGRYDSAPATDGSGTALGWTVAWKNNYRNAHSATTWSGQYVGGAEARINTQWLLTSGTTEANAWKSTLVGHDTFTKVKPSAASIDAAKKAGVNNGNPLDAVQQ
Chain of Focal adhesion kinase 1 (Homo sapiens) (Q05397 whole entry, looked up): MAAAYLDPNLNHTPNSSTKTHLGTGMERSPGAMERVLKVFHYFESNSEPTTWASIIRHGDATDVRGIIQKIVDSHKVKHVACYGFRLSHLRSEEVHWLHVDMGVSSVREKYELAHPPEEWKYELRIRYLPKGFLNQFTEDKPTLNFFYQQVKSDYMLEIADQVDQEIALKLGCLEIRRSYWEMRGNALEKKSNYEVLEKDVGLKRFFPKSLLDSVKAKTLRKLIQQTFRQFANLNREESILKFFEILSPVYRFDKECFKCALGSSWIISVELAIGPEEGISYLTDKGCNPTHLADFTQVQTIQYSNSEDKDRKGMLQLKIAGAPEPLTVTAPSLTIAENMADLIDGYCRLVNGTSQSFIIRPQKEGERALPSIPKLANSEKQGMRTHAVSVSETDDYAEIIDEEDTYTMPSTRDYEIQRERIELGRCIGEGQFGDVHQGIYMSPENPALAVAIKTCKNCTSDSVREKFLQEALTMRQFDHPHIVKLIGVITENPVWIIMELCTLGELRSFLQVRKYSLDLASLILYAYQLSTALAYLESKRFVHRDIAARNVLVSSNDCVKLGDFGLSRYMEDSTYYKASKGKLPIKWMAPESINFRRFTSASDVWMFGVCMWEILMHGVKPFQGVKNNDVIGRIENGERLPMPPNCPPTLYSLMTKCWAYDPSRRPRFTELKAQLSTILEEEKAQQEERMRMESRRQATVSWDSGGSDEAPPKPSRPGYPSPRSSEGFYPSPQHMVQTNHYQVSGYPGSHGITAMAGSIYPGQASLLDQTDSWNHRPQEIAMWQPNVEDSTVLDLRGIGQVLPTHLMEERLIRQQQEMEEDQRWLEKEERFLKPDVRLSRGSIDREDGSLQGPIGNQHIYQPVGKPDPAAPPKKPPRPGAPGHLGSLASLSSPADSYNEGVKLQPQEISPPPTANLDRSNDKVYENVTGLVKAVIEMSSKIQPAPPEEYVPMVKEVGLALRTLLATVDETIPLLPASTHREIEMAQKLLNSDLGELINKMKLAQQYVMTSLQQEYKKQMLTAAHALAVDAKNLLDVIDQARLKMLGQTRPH
Chain of Torsin-1A (Homo sapiens) (O14656 whole entry, looked up): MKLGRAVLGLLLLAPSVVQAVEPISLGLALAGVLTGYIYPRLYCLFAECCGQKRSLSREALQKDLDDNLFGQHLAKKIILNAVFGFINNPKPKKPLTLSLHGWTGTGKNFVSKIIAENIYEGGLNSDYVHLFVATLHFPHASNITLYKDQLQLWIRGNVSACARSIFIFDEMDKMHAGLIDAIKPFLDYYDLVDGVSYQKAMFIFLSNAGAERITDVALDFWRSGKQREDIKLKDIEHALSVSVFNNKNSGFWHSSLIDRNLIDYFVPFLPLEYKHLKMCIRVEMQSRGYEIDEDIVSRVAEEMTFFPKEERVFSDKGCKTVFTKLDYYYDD
Chain of Fibroblast growth factor 2 (Homo sapiens) (P09038 whole entry, looked up): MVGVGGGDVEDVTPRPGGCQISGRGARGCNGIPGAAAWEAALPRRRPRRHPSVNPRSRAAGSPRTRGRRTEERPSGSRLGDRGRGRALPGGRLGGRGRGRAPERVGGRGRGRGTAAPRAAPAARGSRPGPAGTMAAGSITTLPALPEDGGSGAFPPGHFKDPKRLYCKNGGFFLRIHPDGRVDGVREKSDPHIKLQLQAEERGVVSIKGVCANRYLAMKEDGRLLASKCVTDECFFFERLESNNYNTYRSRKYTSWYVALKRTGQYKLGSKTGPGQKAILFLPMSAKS
Chain of Luciferin 4-monooxygenase (Photinus pyralis) (P08659 whole entry, looked up): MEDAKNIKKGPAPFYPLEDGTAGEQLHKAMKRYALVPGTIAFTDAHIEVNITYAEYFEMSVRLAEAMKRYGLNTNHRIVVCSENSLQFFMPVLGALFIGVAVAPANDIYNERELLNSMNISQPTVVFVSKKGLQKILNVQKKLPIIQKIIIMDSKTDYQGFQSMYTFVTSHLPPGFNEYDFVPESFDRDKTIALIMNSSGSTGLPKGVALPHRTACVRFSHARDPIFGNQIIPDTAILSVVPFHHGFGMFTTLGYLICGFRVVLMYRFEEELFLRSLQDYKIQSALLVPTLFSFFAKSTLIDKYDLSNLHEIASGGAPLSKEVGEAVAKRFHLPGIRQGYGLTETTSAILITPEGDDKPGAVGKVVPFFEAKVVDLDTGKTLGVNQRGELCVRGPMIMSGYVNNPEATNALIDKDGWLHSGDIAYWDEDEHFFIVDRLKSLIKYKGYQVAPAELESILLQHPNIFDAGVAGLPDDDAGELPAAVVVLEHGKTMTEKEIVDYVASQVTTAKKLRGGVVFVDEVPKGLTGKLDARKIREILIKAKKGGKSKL
Chain of Follistatin (Homo sapiens) (P19883 whole entry, looked up): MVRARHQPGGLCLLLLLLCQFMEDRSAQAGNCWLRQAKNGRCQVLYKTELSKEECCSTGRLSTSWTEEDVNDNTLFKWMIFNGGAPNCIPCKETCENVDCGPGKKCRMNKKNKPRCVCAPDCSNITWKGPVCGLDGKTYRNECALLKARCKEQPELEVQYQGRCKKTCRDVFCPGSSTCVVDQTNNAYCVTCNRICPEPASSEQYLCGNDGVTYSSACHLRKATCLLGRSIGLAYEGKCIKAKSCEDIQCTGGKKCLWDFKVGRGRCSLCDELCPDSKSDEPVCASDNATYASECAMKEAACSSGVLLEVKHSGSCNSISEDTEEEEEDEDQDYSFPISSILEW

In the case of `C=CCCN(CC#C[C@H]1Oc2ccccc2S(=O)(=O)N2CCC[C@@H]12)S(=O)(=O)c1ccc(C)cc1`, the composite z-score in [1] is 0.881; in [2], 0.136; in [3], 0.172; in [4], -0.348; in [5] it was 0.546; in experiment [6] it was 1.22. Moreover, the composite z-score in the experiment on Lefty1 was 0.317; in experiment [8] it was -0.0231; in experiment [10], 0.264; in experiment [15], -0.198; in experiment [16], -0.0471; with Torsin-1A (Homo sapiens) [17], 0.554. The composite z-score is -0.109 in the experiment with Torsin-1A (Homo sapiens) [18] and 0.624 in experiment [19]. Besides, the z-score is 0.957 in experiment [7]; -0.291 (inactive) in experiment [9]; -1.57 (inactive) in experiment [11]; 0.592 (inactive) in experiment [12]; 0.761 (inactive) in experiment [13]; 3.31 (inactive) in experiment [14].
Regarding `C=CCC(OC(C)=O)[C@@H]1[C@@H](N(Cc2cc3ccccc3o2)C(=O)c2ccc(C)cc2)c2cc(OCCCO)ccc2N1C(=O)c1ccc(-c2ccccc2)cc1` (stereo not given in full), the composite z-score is -0.277 in experiment [1]; 0.0357 in experiment [2]; 0.13 in experiment [3]; 0.122 in [4]; 0.714 in experiment [5]; -0.206 in experiment [6]. The composite z-score in the experiment on Lefty1 is 0.239; in [8], 0.107; in experiment [10] it was -0.221; in [15], 0.0073; in experiment [16] it was 0.295; in the experiment with Torsin-1A (Homo sapiens) [17], 0.308. For the same compound, the composite z-score is -0.264 with Torsin-1A (Homo sapiens) [18] and 0.158 in [19]. For the same compound, the z-score in experiment [7] is 0.291; in experiment [9], 0.352 (inactive); in experiment [11], -2.92 (inactive); in experiment [12], -2.16 (inactive); in [13], 2.76 (inactive); in experiment [14], -1.12 (inactive).
On to `O[C@@H](Cc1ccccc1)[C@@H](/C=C/c1ccccc1)NCc1ccccc1Br`, for which the composite z-score in experiment [1] is -0.538; in experiment [2], -0.85; in experiment [3] it was -0.716; in [4] it was -0.354; in experiment [5], -1.19; in [6], -1.14. The composite z-score with Lefty1 was -1.64; in experiment [8] it was 0.217; in [10], -1.01; in experiment [15] it was -0.736; in [16], -0.205; with Torsin-1A (Homo sapiens) [17], -2.13. Also, the results for the composite z-score (with Torsin-1A (Homo sapiens) [18]; in [19]) were -1.9 and -1.08, respectively. The z-score is 0.772 in experiment [7]; 0.284 (inactive) in experiment [9]; -0.626 (inactive) in [11]; -0.662 (inactive) in experiment [12]; 2.67 (inactive) in experiment [13]; -2.09 (inactive) in experiment [14].
As for `Cc1ccc(C(C)CC(O)C2C=CC3C(=O)NC(=O)C3N2Nc2ccccn2)o1` (stereo not given), the composite z-score in [1] is 1.17; in experiment [2], -0.722; in [3], -0.121; in experiment [4] it was -0.633; in experiment [5] it was 0.709; in experiment [6] it was 0.243. Besides, the composite z-score with Lefty1 was 0.643; in [8] it was -0.0217; in [10], -0.0405; in experiment [15] it was -0.585; in experiment [16], 0.0797; with Torsin-1A (Homo sapiens) [17] it was 0.81. Also, the composite z-score with Torsin-1A (Homo sapiens) [18] came out at 0.282; in experiment [19], 0.452. Besides, the z-score in [7] is 0.839; in [9] it was -2.19 (inactive); in [11], 1.2 (inactive); in experiment [12] it was -1.31 (inactive); in experiment [13] it was -0.712 (inactive); in experiment [14], -0.364 (inactive).
`O=C1C2C=CC(C(O)c3ccc(B(O)O)cc3)N(Nc3ccc([N+](=O)[O-])cc3)C2C(=O)N1c1ccccc1` (stereo not given): the composite z-score in experiment [1] is 0.359; in [2], 1.21; in experiment [3], -0.164; in [4] it was 0.843; in experiment [5], 1.13; in experiment [6], 0.284. For the same compound, the composite z-score worked out at 0.284 in the experiment on Lefty1; 1.11 in [8]; 0.263 in experiment [10]; 0.759 in [15]; 0.0785 in [16]; 0.363 with Torsin-1A (Homo sapiens) [17]. Also, the composite z-score with Torsin-1A (Homo sapiens) [18] was 0.286; in [19], 0.221. The z-score is 0.0898 in experiment [7]; 0.491 (inactive) in experiment [9]; -0.307 (inactive) in experiment [11]; -0.0903 (inactive) in [12]; -1.07 (inactive) in [13]; -2.26 (inactive) in [14].
